The test system of this experiment is Plasmodium falciparum. The experiment can be described thus: GSK_TCMDC: Inhibition of Plasmodium falciparum Dd2 in whole red blood cells, using parasite LDH activity as an index of growth. Test compounds present at 2uM. Type of experiment: functional.
`Cc1ccc(C(=O)Nc2ccc(Nc3ccnc4cc(-c5ccncc5)ccc34)cc2O)cc1` returned an Inhibition of 100%.

On to `Cc1cccc2c(/C=C/C(=O)NC3CCC(CCN4CCc5ccc(C#N)cc5CC4)CC3)c[nH]c12.Cl` (centres undefined), for which the Inhibition is listed as 49%.

`CN(C)CCNCc1ccc(-c2cccc(-c3nc4ccccc4[nH]3)c2)cc1.O=C(O)C(F)(F)F`: the Inhibition was found to be 63%.

As to `CN(C)CCCOc1ccc(CCCCc2ccc(Cl)cc2C(=O)c2ccccc2)cc1.O=C(O)C(=O)O`, the Inhibition worked out at 8%.

Turning to `O=C(Cn1c(CCc2cccc(F)c2F)cc(=O)c2ccccc21)N(Cc1ccc(-c2ccc(C(F)(F)F)cc2)cc1)C1CCN(CCN2CCOCC2)CC1.O=C(O)C(O)C(O)C(=O)O`, the Inhibition is on record as 41%.

Consider `Cl.N=C(N)NN=Cc1c2ccccc2c(Cl)c2c(Cl)cccc12`, for which the Inhibition turned out to be 72%.

`COc1ccc(NC(=O)NC2CCN(c3ccnc4cc(Cl)ccc34)CC2)cc1.O=C(O)C(F)(F)F` showed an Inhibition of 64%.

Compound `C=CCOC(=O)N1CCC(CNCc2ccc(-c3cccc(-c4nc5cc(F)ccc5[nH]4)c3)cc2)C1.O=C(O)C(F)(F)F` (centres undefined) displayed an Inhibition of 99%.

Take `COc1cc(NC(=O)/C=C/c2ccccc2OC(F)(F)F)cc(OCCN2CCCCC2)c1.O=C(O)C(=O)O`: the Inhibition is 6%.

As for `COC(=O)[C@@H](NC(=O)[C@@H](Nc1ccc(C#N)c2ccccc12)C(C)(C)C)c1ccc(O)cc1`, the Inhibition was determined as 74%.

`CN(C)CCN(C)C(=O)c1cc(-c2ccncc2)c(-c2ccc(Cl)c(O)c2)o1.Cl` gave an Inhibition of 34%.

`CCC(NC(=O)c1ccccc1NC(=O)c1ccc(C)cc1)C(=O)OC` (centres undefined) displayed an Inhibition of 86%.

The compound `Br.C=CCN1Cc2c(O)cccc2C(c2ccc(O)c(O)c2)C1` (centres undefined) gave an Inhibition of 6%.

For `Oc1ccc(-c2nc(-c3ccc4oc5ccc(-c6[nH]c(-c7ccc(O)cc7)nc6-c6ccccc6)cc5c4c3)c(-c3ccccc3)[nH]2)cc1`, the Inhibition is 71%.

Consider `COc1ccc(-c2ccc(NC(=O)c3cccc(F)c3)cc2)cc1CN1CCCN(C)CC1.O=C(O)C(F)(F)F`, for which the Inhibition worked out at 49%.

`COc1cccc(-c2cccc(-c3ccc(NC(=O)c4ccc([N+](=O)[O-])o4)cc3)n2)c1` showed an Inhibition of 94%.

Turning to `FC(F)(F)c1ccc(-c2ccc(CNC3CCN(CCN4CCOCC4)CC3)cc2)cc1`, the Inhibition came out at 74%.

`N#Cc1ccc(CNCCCCCCCNCc2ccc(-c3ccccc3)cc2)cc1` showed an Inhibition of 10%.

`O=C(Nc1cccc(-c2cccc(-c3nc4cc(C(F)(F)F)ccc4[nH]3)c2)c1)c1ccoc1` showed an Inhibition of 61%.

Regarding `CN(C)CCOc1ccc(-c2cc(-c3ccc(Cl)c(O)c3)c(-c3ccncc3)[nH]2)cc1.Cl`, the Inhibition came to 92%.

Regarding `Clc1ccc(-c2cc(-c3csc(NCCN4CCOCC4)n3)on2)c(Cl)c1`, the Inhibition was determined as 86%.

Regarding `Cc1cc(-c2cccc(CNCc3ccc(F)cc3)c2)ccc1S(=O)(=O)NCCN1CCCC1.O=C(O)C(F)(F)F`, the Inhibition is 64%.

Take `O=C(Nc1ccc(Br)cc1)c1cc(Br)ccc1NS(=O)(=O)c1cc(C(F)(F)F)cc(C(F)(F)F)c1`: the Inhibition came to 67%.

Consider `CN(C)CCC1CCCc2ccc(NC(=O)Nc3cccc(Cl)c3Cl)cc21.Cl` (centres undefined), for which the Inhibition came out at 11%.

`CN1CCN(CCc2ccc3nc(-c4csc(Cc5cc(Cl)ccc5OCc5ccccc5)n4)[nH]c3c2)CC1` had an Inhibition of 97%.

In turn, `COc1cc2c(cc1NS(=O)(=O)c1ccc(OCc3ccc(Br)cc3)cc1)CCN(C1CCC1)CC2.Cl` displayed an Inhibition of 30%.

In the case of `O=C(/C=C/c1ccc(Cl)c(Cl)c1)NCC[C@@H]1C[C@H]1CCN1CCC(c2c[nH]c3ccccc23)CC1`, the Inhibition is 22%.

For `Cc1cccc2nc(-c3ccc(-c4cccc(CNCc5ccccc5)c4)cc3)[nH]c12.O=C(O)C(F)(F)F`, the Inhibition is reported as 52%.

As to `Br.CC1(C)NC(N)=NC(=N)N1OCCOc1ccc(Cc2ccccc2)cc1`, the Inhibition was 26%.

Consider `O=C(/C=C/c1ccc(Cl)c(Cl)c1)N1CCC(CCCN2CCC(c3c[nH]c4ccc(O)cc34)CC2)CC1`, for which the Inhibition is given as 99%.

As to `O=C(O)C(F)(F)F.c1cc(CN2CCC(CCN3CCCCC3)CC2)cc(-c2csc(-c3nc4ccccc4[nH]3)c2)c1`, the Inhibition is reported as 99%.

`O=C(O)C(F)(F)F.O=S(=O)(NC1CCN(c2ccnc3cc(Cl)ccc23)C1)c1ccc(F)cc1` (centres undefined): the Inhibition was found to be 88%.

Regarding `Br.Clc1ccc(-c2nc(-c3ccncc3)c[nH]2)cc1Cl`, the Inhibition was found to be 63%.

Compound `Cc1ccc(Nc2nc(-c3ccccn3)cs2)nc1` gave an Inhibition of 97%.

The compound `CCOc1cc(CC)ccc1C1CCN(CCCCNC(=O)c2ccc(NC(=O)c3ccc(Cl)cc3)cc2)CC1.Cl` came in with an Inhibition of 58%.

The compound `Cc1c(-c2cccc(C(C)(C)NCCCN3CCCCC3)c2)cnc(N)c1C.Cl` showed an Inhibition of 2%.

`CC[C@H](NC(=O)c1c(CCCN2CCN(c3ccccc3)CC2)c(-c2ccccc2)nc2cc(O)ccc12)c1ccccc1`: the Inhibition came to 97%.

Take `O=C(Nc1cccc(-c2cccc(-c3nc4cc(F)ccc4[nH]3)c2)c1)Nc1ccc(F)c(F)c1F`: the Inhibition is 100%.

The compound `CS(=O)(=O)N1CC2(CCN(CCC(NC(=O)NCc3ccc(Cl)c(Cl)c3)c3ccc(Cl)c(Cl)c3)CC2)c2ccccc21` (centres undefined) showed an Inhibition of 59%.

(Values after ChEMBL document CHEMBL1157539, “Thousands of chemical starting points for antimalarial lead identification” (Nature, 2010).)
